± gives the standard deviation of the averaged measurements.
What was measured:
Settings in all cases: concentration: 10 µM; 24 h
HCC1569 [1] = assay: cell number relative to DMSO (% of DMSO); higher = more cells (less growth inhibition / toxicity)
Summary of the method: (§1)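 After 24 h at 37 °C with compounds at 10 µM, in triplicate, HCC1569 and TDF cells were fixed with 3.7% formaldehyde. Immunostaining used a rabbit anti-H1.0 antibody and an AlexaFluor 647 secondary, with DAPI, and six fields per well were imaged at ×10. H1.0 nuclear intensity or cell number is presented as percent of the plate control, from the median of replicates, with HCC1569 values smoothed for positional effects.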

TDF [2] = assay: as above
Summary of the method: as §1

TDF [3] = assay: H1.0 immunofluorescence intensity relative to DMSO (% of DMSO); higher = stronger H1.0 induction, active = 120 or more
Summary of the method: as §1

HCC1569 [4] = assay: H1.0 immunofluorescence intensity relative to DMSO (% of DMSO); higher = stronger H1.0 induction, active = 140 or more
Summary of the method: as §1
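Wherever H1.0 immunofluorescence intensity relative to DMSO is given: TDF is a line of transformed human dermal fibroblasts of mesenchymal origin.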
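Wherever cell number relative to DMSO is given: TDF denotes transformed human dermal fibroblasts of mesenchymal origin.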

SMILES	cell number (HCC1569 [1])	cell number (TDF [2])	H1.0 immunofluorescence intensity (TDF [3])	H1.0 immunofluorescence intensity (HCC1569 [4])
CN1CCN(CCCCN2C(=O)CN(/N=C/c3ccc(-c4ccc(Cl)cc4)o3)C2=O)CC1.Cl.Cl	98.2	102	92.6 (inactive)	115 (inactive)
Cl.c1ccc(C2CN3CCSC3=N2)cc1 (centres undefined) [Tetramisole hydrochloride]	99.8	114	91.7 (inactive)	105 (inactive)
COc1cc(Br)c(S(=O)(=O)Nc2ccc(Cl)c(O[C@@H]3CCN(C)C3)c2)cc1OC	83.2	82.9	94.8 (inactive)	137 (inactive)
CC1C2CCC3C4CC=C5CC(N(C)C)CCC5(C)C4CCC32CN1C (centres undefined) [Conessine]	103	104	109 (inactive)	113 (inactive)
CN1CCc2ccccc2Cc2[nH]c3ccccc3c2CC1	104	108	92.4 (inactive)	100 (inactive)
COCC(=O)OC1(CCN(C)CCCc2nc3ccccc3[nH]2)CCc2cc(F)ccc2C1C(C)C.Cl.Cl (centres undefined) [Mibefradil dihydrochloride]	84.2	90.1	111 (inactive)	124 (inactive)
O=C1CC(c2ccc(O)cc2)Oc2cc(OC3OC(CO)C(O)C(O)C3O)cc(O)c21 (centres undefined) [Narigenin-7-O-glucoside]	101	103	97.8 (inactive)	86.5 (inactive)
O=C1NC(=O)C(c2ccccc2)(c2ccccc2)N1 [Phenytoin]	104	98.5	95.8 (inactive)	110 (inactive)
N#CC(=Cc1ccc(O)c(O)c1)C(=O)OCC=Cc1ccccc1	91.9	105	90.5 (inactive)	115 (inactive)
CC(C)(CO)C(O)C(=O)NCCC(=O)O (centres undefined) [Pantothenic acid]	104	95.9	106 (inactive)	98.2 (inactive)
OC(Cn1cncn1)(Cn1cncn1)c1ccc(F)cc1F [Fluconazole]	102	100	93.8 (inactive)	106 (inactive)
CCCCCC(=O)C=CC1C(O)CC(=O)C1CC=CCCCC(=O)O (centres undefined) [15-keto-prostaglandin E2]	100	108	89.3 (inactive)	90.9 (inactive)
CCC(C)N(C)C(=O)c1cc2ccccc2c(-c2ccccc2Cl)n1 (centres undefined)	101	110	90.8 (inactive)	84 (inactive)
Cc1ccc(S(=O)(=O)NC(=O)NN2CC3CCCC3C2)cc1 (centres undefined) [Gliclazide]	101	106	89 (inactive)	114 (inactive)
O=c1cc(-c2cccc3c2Sc2ccccc2S3)oc(N2CCOCC2)c1	83.2	97.9	94.5 (inactive)	145 (active)
CCC=CCC=CCC=CCC=CCC=CCCCCCC(=O)O [Docosapentaenoic acid]	100.4 ± 0.68	97.7 ± 1.7	101 (inactive)	103 (inactive)
NCCCCCCCCCCN [1,10-Diaminodecane]	101	98.7	89.4 (inactive)	88.5 (inactive)
CC1CCC2(C(=O)O)CCC3(C)C(=CCC4C5(C)CC(O)C(O)C(C)(CO)C5CCC43C)C2C1C (centres undefined) [Asiatic acid]	104	99.6	101 (inactive)	94.7 (inactive)
Nc1nc(N)nc(-c2cc(Cl)ccc2Cl)n1 [Irsogladine]	105	105	94.5 (inactive)	107 (inactive)
Cn1cnc2cc3c(Nc4cccc(Br)c4)ncnc3cc21	92.4	114	79.6 (inactive)	117 (inactive)
CN(C)c1ccnc2sc3c(=O)n(N4CCCCCC4)cnc3c12	109	103	91 (inactive)	89.5 (inactive)
CCCCCC=CCC=CCC=CCCCCC(=O)O [γ-Linolenic acid (18:3 n-6)]	99.3	96.9	96.6 (inactive)	98.8 (inactive)
Cn1cc[nH]c1=S [Methimazole]	107	103	97.9 (inactive)	102 (inactive)
O=C1NC(=O)C(=Cc2ccc3nccnc3c2)S1 [PI 3-Kg Inhibitor]	103	110	87.2 (inactive)	114 (inactive)
COc1cc(C(O)C(=O)O)ccc1O (centres undefined) [hydroxy(4-hydroxy-3-methoxyphenyl)acetic acid]	99.7	99.1	94.8 (inactive)	99.4 (inactive)
CCCCn1c(=O)c2c(ncn2CC(C)=O)n(CCCC)c1=O [Denbufylline]	103	112	87.3 (inactive)	106 (inactive)

Reference: the supplement of paper PMC7156485
